Several values for one entry are separate records, joined by “and”; a condition that tells them apart may be missing. Equal entries are not always repeated. Among all 5,500 compounds or so, about 2,000 (36%) were called active. Inconclusive results (about 18%) are left out. Rule as the data show it: active = normalized growth mostly below about 0.91 (no sharp cut-off); inconclusive = no clear call, values can overlap the other calls; inactive = mostly above about 0.92. The list shows a part of the results.
Experiment: chemical genetic growth profiling, strain panel (AID 1159580);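 also: tested at 20 µM; growth read once vehicle control cultures reached saturation at 30 °C; 1 = growth at the plate median or of vehicle wells; lower values mean less growth of the strain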
Conditions: S. cerevisiae deletion strains, growth OD

Measured: normalized growth

C=CCSCC1Nc2cc(Cl)c(S(N)(=O)=O)cc2S(=O)(=O)N1 (configuration not stated)
inactive: locus YAL013W, strain DEP1, hits give low values 1.01 | locus YAL021C, strain ccr4, hits give low values 0.994 | locus YAL026C, strain drs2, hits give low values 1.01 | locus YAL030W, strain snc1, hits give low values 1 | locus YBL061C, strain skt5, hits give low values 1 | locus YBR009C, strain hhf1, hits give low values 0.995 | locus YBR021W, strain FUR4, hits give low values 0.991 | locus YBR023C, strain chs3, hits give low values 1 | locus YBR171W, strain sec66, hits give low values 1.01 | locus YBR229C, strain ROT2, hits give low values 1.01 | locus YBR231C, strain swc5, hits give low values 0.985 | locus YBR279W, strain paf1, hits give low values 1 | locus YCL011C, strain gbp2, hits give low values 1 | locus YCL016C, strain dcc1, hits give low values 0.993 | locus YCL029C, strain bik1, hits give low values 1.02 | locus YCL061C, strain MRC1, hits give low values 1 | locus YCL069W, strain vba3, hits give low values 0.999 | locus YCR088W, strain abp1, hits give low values 1 | locus YDL005C, strain med2, hits give low values 0.997 | locus YDL035C, strain GPR1, hits give low values 1.01 | locus YDL040C, strain nat1, hits give low values 1 | locus YDL074C, strain BRE1, hits give low values 1.01 | locus YDL101C, strain DUN1, hits give low values 1.01 | locus YDL134C, strain PPH21, hits give low values 1.01 | locus YDL185W, strain tfp1, hits give low values 1.02 | locus YDL192W, strain arf1, hits give low values 1.02 | locus YDR001C, strain nth1, hits give low values 1 | locus YDR069C, strain doa4, hits give low values 0.997 | locus YDR101C, strain arx1, hits give low values 1.01 | locus YDR137W, strain rgp1, hits give low values 1 | locus YDR150W, strain NUM1, hits give low values 1.01 | locus YDR159W, strain sac3, hits give low values 0.981 | locus YDR162C, strain NBP2, hits give low values 1.02 | locus YDR195W, strain ref2 1 | locus YDR297W, strain sur2, hits give low values 1 | locus YDR318W, strain mcm21, hits give low values 1.02 | locus YDR334W, strain swr1, hits give low values 1 | locus YDR335W, strain msn5, hits give low values 1.01 | locus YDR388W, hits give low values 1.02 | locus YDR392W, strain spt3, hits give low values 0.939 | locus YDR502C, strain sam2, hits give low values 1.03 | locus YEL003W, strain gim4, hits give low values 1 | locus YEL037C, strain rad23, hits give low values 1 | locus YEL061C, strain CIN8 (second series), hits give low values 0.997 | locus YEL061C, strain CIN8, hits give low values 1 | locus YER015W, strain faa2, hits give low values 1 | locus YER016W, strain bim1, hits give low values 1 | locus YER110C, hits give low values 1.03 | locus YER111C, strain swi4, hits give low values 1 | locus YER155C, strain BEM2 (second series), hits give low values 1 | locus YER155C, strain BEM2, hits give low values 1 | locus YER167W, strain BCK2, hits give low values 1 | locus YFR010W, strain ubp6, hits give low values 1.01 | locus YGL078C, strain dbp3, hits give low values 1.03 | locus YGL086W, strain mad1, hits give low values 1.01 | locus YGL167C, strain pmr1, hits give low values 1 | locus YGL173C, strain kem1, hits give low values 1 | locus YGL227W, strain vid30, hits give low values 0.99 | locus YGL240W, strain doc1, hits give low values 0.992 | locus YGL248W, strain PDE1, hits give low values 1.01 | locus YGL253W, strain hxk2, hits give low values 0.992 | locus YGR078C, strain PAC10, hits give low values 1 | locus YGR135W, strain pre9, hits give low values 1.01 | locus YGR229C, strain SMI1, hits give low values 1.01 | locus YGR252W, strain gcn5, hits give low values 1.06 | locus YHR013C, strain ard1, hits give low values 0.988 | locus YHR027C, strain rpn1, hits give low values 1.01 | locus YHR030C, strain SLT2, hits give low values 1 and 1.06 | locus YHR079C, strain IRE1 (second series), hits give low values 1.02 | locus YHR079C, strain IRE1, hits give low values 1.06 | locus YHR094C, strain hxt1, hits give low values 1.02 | locus YHR129C, strain ARP1, hits give low values 1.02 | locus YHR142W, strain chs7, hits give low values 0.988 | locus YHR200W, strain rpn10, hits give low values 1.03 | locus YIL066C, strain RNR3, hits give low values 1 | locus YIL073C, strain SPO22, hits give low values 1.08 | locus YIL125W, strain kgd1, hits give low values 1.02 | locus YIR030C, strain dcg1, hits give low values 1.03 | locus YJL092W, strain hpr5, hits give low values 0.995 | locus YJL095W, strain BCK1 (second series), hits give low values 0.994 | locus YJL095W, strain BCK1, hits give low values 1 and 1.06 | locus YJL115W, strain asf1, hits give low values 1 | locus YJL129C, strain trk1, hits give low values 0.989 | locus YJL134W, strain LCB3, hits give low values 1.01 | locus YJL154C, strain vps35, hits give low values 0.999 | locus YJL164C, strain tpk1, hits give low values 1.01 | locus YJL166W, strain qcr8, hits give low values 0.998 | locus YJL168C, strain set2, hits give low values 1.03 | locus YJL187C, strain SWE1 (second series), hits give low values 1.01 | locus YJL187C, strain SWE1, hits give low values 1 | locus YJR043C, strain POL32, hits give low values 1 | locus YJR066W, strain TOR1, hits give low values 0.991
